# In PMC7862700, “An all-to-all approach to the identification of sequence-specific readers for epigenetic DNA modifications on cytosine”:
# Tests used:
# Experiment in all cases: DAPPL (digital affinity profiling via proximity ligation, sequencing); 10 mM Tris-HCl pH 7.5, 50 mM NaCl, 1 mM DTT, 4% glycerol, room temperature, 30 min; GST-TFs on glutathione beads, 16-mer random dsDNA library, 0.1% formaldehyde crosslink after washing; high values mean tight binding
# [1] = target: T1, FEV (Homo sapiens, UniProt Q99581 1-238); settings: protein: recombinant; tags: N-terminal GST; dsDNA, one strand shown
# T1 sequence: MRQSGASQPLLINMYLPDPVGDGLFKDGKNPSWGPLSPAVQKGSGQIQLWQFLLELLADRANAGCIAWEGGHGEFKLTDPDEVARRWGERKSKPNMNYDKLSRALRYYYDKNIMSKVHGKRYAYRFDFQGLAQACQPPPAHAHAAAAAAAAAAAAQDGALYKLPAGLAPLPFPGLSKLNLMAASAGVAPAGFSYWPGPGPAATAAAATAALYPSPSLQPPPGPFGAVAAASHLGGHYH
# Method in brief: (§1)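 After expression in yeast as GST fusions, human transcription factors were bound to glutathione beads, DNA-barcoded and mixed with a tag-only sample. The pools were incubated with 200 nmole of a 16-mer random double-stranded DNA library in Tris/NaCl/DTT/glycerol buffer (30 min, room temperature), washed and crosslinked with 0.1% formaldehyde. Proximity ligation with BsaI/T4 ligase ran for 1 h at 37 °C, before PCR amplification and sequencing on an Illumina NextSeq500. Binding signal is a hexamer's read frequency for a factor divided by its frequency for the tag-only sample.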
# [2] = target: ETV5 (Homo sapiens, UniProt P41161 1-510); settings: protein: recombinant; tags: N-terminal GST; dsDNA, one strand shown
# Method in brief: as §1
# [3] = target: HSF1 (Homo sapiens, UniProt Q00613 1-529); settings: protein: recombinant; tags: N-terminal GST; chain copies: 3; dsDNA, one strand shown
# Method in brief: as §1
# [4] = target: T2, SPIC (Homo sapiens, UniProt Q8N5J4 1-248); settings: protein: recombinant; tags: N-terminal GST; dsDNA, one strand shown
# T2 sequence: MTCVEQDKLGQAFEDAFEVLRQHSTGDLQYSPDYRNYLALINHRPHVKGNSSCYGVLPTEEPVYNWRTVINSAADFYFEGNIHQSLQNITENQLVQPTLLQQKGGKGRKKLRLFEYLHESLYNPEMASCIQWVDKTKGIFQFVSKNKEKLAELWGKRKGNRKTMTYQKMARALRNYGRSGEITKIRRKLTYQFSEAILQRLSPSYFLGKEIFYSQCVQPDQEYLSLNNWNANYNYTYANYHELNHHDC
# Method in brief: as §1
# [5] = target: ELF4 (Homo sapiens, UniProt Q99607 1-663); settings: protein: recombinant; tags: N-terminal GST; dsDNA, one strand shown
# Method in brief: as §1
# [6] = target: T3, ELK4 (Homo sapiens, UniProt P28324-2 1-405); settings: protein: recombinant; tags: N-terminal GST; dsDNA, one strand shown
# T3 sequence: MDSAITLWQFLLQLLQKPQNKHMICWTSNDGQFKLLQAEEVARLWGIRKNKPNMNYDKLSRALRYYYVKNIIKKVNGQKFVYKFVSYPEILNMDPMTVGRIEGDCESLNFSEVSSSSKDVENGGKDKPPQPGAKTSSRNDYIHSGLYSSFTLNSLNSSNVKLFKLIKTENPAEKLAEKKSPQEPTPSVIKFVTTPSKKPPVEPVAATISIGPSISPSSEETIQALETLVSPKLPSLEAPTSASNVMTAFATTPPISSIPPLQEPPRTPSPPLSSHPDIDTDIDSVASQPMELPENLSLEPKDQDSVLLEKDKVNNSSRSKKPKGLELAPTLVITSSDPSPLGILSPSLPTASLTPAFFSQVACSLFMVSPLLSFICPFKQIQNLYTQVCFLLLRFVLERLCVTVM
# Method in brief: as §1
# [7] = target: T4, ETV2 (Homo sapiens, UniProt O00321 1-342); settings: protein: recombinant; tags: N-terminal GST; dsDNA, one strand shown
# T4 sequence: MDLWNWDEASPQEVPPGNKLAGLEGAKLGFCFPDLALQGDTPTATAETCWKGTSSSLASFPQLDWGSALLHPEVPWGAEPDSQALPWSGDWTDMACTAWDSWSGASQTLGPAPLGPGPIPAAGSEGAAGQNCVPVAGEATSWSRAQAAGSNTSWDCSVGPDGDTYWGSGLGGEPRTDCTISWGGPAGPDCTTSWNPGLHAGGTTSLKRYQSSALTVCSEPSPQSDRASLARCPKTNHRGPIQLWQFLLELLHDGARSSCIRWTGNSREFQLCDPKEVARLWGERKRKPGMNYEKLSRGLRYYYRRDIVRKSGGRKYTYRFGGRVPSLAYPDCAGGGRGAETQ
# Method in brief: as §1
# [8] = target: T5, ELF3 (Homo sapiens, UniProt P78545 1-371); settings: protein: recombinant; tags: N-terminal GST; dsDNA, one strand shown
# T5 sequence: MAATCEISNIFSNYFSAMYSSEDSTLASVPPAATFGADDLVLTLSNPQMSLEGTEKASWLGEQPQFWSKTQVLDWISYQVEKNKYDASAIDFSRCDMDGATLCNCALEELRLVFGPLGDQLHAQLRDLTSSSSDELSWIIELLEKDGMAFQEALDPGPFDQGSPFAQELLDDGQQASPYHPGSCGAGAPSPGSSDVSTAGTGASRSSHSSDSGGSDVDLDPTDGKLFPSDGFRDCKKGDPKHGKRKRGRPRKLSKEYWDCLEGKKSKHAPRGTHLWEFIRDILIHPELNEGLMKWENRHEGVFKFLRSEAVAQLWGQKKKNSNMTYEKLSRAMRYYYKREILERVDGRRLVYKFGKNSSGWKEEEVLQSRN
# Method in brief: as §1
# [9] = target: CRX (Homo sapiens, UniProt O43186 1-299); settings: protein: recombinant; tags: N-terminal GST; dsDNA, one strand shown
# Method in brief: as §1
# [10] = target: ETV1 (Homo sapiens, UniProt P50549 1-477); settings: protein: recombinant; tags: N-terminal GST; dsDNA, one strand shown
# Method in brief: as §1
# [11] = target: T6, ERF (Homo sapiens, UniProt P50548 1-548); settings: protein: recombinant; tags: N-terminal GST; dsDNA, one strand shown
# T6 sequence: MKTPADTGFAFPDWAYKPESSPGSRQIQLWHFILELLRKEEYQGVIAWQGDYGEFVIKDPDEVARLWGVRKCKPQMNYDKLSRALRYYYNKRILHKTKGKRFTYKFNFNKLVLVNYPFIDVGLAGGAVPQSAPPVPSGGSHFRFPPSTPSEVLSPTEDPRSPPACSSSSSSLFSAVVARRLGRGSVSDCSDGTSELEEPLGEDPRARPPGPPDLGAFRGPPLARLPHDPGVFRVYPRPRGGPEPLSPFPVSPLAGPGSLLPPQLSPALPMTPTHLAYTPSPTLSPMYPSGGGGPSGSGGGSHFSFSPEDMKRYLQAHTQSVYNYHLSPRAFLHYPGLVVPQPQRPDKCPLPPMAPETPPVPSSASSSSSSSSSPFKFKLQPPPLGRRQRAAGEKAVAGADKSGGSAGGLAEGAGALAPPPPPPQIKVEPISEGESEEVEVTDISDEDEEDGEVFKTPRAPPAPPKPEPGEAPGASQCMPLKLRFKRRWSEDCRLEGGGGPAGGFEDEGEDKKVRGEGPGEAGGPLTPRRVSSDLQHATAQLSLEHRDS
# Method in brief: as §1
# [12] = target: T7, ETV3L (Homo sapiens, UniProt Q6ZN32 1-361); settings: protein: recombinant; tags: N-terminal GST; dsDNA, one strand shown
# T7 sequence: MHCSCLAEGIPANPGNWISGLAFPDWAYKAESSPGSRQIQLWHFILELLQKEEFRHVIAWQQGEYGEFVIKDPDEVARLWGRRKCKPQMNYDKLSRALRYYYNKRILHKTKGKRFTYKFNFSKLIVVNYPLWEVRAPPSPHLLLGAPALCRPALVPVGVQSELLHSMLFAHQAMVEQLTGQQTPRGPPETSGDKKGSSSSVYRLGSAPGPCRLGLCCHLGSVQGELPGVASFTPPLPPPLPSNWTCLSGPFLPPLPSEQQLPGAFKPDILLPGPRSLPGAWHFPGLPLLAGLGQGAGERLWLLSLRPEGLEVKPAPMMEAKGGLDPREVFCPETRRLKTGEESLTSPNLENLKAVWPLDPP
# Method in brief: as §1
# [13] = target: T8, ETS2 (Homo sapiens, UniProt P15036 1-469); settings: protein: recombinant; tags: N-terminal GST; dsDNA, one strand shown
# T8 sequence: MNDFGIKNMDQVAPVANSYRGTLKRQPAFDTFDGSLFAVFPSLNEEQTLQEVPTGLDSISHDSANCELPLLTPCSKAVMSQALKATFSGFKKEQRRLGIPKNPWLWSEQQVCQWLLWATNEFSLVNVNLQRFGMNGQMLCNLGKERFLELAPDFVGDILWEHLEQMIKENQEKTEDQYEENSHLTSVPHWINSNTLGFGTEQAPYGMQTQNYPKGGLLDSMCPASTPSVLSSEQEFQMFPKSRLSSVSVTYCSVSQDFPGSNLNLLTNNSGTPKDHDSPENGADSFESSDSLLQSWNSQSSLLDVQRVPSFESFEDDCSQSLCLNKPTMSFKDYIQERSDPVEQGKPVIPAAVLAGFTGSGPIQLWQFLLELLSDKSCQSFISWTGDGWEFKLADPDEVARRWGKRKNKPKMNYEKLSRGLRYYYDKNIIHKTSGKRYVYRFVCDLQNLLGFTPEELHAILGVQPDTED
# Method in brief: as §1
# [14] = target: T9, SPDEF (Homo sapiens, UniProt O95238 1-335); settings: protein: recombinant; tags: N-terminal GST; dsDNA, one strand shown
# T9 sequence: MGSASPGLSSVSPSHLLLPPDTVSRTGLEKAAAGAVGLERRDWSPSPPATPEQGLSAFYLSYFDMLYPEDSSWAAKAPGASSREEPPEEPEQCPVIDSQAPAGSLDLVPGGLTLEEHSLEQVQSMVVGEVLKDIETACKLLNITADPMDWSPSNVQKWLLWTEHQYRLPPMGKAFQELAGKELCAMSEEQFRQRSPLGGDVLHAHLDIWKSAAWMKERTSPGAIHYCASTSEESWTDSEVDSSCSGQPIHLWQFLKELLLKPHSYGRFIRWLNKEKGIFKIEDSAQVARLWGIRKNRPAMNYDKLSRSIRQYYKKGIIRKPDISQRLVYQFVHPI
# Method in brief: as §1
# [15] = target: T10, ETV7 (Homo sapiens, UniProt Q9Y603 1-341); settings: protein: recombinant; tags: N-terminal GST; dsDNA, one strand shown
# T10 sequence: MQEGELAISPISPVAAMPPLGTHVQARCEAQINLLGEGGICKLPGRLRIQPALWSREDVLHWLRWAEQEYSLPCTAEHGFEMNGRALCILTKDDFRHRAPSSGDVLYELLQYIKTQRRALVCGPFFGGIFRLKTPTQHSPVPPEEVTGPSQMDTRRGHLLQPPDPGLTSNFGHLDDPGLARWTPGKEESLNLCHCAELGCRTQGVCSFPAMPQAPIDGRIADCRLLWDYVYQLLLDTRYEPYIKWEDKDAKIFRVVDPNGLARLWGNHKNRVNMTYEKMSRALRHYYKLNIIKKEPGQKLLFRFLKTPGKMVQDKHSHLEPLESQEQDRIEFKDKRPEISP
# Method in brief: as §1
# [16] = target: T11, ELF5 (Homo sapiens, UniProt Q9UKW6-2 1-255); settings: protein: recombinant; tags: N-terminal GST; dsDNA, one strand shown
# T11 sequence: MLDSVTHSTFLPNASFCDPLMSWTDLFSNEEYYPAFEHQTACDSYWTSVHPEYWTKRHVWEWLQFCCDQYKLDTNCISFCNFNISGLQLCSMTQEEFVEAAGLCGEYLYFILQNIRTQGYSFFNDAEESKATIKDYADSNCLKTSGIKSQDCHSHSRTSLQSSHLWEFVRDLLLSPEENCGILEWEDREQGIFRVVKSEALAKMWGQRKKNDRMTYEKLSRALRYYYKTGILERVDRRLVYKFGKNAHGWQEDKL
# Method in brief: as §1
# [17] = target: T12, ETV3 (Homo sapiens, UniProt P41162-2 1-143); settings: protein: recombinant; tags: N-terminal GST; dsDNA, one strand shown
# T12 sequence: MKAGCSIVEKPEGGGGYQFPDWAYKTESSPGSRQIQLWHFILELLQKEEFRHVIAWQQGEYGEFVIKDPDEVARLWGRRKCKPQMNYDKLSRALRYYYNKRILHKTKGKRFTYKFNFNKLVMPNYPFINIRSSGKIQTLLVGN
# Method in brief: as §1
# [18] = target: ETV6 (Homo sapiens, UniProt P41212 1-452); settings: protein: recombinant; tags: N-terminal GST; dsDNA, one strand shown
# Method in brief: as §1
# ETV5, sequence (P41161 whole entry): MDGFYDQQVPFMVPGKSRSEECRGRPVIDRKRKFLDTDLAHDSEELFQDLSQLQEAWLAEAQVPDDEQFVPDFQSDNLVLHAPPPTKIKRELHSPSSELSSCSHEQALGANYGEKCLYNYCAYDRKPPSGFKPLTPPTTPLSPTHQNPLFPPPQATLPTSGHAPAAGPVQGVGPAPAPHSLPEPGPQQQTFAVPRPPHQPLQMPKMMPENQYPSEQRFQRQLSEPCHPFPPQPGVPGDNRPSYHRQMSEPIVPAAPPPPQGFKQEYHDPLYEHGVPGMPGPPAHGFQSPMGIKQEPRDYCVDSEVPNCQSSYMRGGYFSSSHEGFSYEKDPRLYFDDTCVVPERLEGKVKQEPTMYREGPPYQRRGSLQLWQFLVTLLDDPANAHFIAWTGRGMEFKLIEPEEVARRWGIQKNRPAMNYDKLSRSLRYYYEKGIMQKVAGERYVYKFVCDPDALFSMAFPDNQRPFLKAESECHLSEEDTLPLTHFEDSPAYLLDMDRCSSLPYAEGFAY
# CRX, sequence (O43186 whole entry): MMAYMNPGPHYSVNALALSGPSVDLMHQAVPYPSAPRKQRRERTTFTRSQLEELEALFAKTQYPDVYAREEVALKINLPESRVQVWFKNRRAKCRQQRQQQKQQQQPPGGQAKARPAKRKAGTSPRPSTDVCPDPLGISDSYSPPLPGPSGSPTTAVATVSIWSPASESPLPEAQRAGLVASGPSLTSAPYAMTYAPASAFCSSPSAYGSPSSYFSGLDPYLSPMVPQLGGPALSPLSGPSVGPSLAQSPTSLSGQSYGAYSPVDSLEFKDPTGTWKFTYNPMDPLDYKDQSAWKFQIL
# HSF1, sequence (Q00613 whole entry): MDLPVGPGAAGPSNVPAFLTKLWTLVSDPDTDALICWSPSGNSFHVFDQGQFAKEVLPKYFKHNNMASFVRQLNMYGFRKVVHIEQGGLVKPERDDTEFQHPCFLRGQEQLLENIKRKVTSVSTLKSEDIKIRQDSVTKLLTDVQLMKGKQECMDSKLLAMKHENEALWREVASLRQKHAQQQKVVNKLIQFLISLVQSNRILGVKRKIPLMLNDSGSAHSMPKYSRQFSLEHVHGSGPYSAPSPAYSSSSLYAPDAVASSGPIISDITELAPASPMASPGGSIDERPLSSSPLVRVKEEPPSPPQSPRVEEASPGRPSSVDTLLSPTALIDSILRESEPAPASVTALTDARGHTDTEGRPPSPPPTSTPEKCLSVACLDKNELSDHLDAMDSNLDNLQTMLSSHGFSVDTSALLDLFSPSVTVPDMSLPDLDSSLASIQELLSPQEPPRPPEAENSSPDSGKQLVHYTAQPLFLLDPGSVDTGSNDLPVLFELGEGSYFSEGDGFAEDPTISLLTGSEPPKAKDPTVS
# ELF4, sequence (Q99607 whole entry): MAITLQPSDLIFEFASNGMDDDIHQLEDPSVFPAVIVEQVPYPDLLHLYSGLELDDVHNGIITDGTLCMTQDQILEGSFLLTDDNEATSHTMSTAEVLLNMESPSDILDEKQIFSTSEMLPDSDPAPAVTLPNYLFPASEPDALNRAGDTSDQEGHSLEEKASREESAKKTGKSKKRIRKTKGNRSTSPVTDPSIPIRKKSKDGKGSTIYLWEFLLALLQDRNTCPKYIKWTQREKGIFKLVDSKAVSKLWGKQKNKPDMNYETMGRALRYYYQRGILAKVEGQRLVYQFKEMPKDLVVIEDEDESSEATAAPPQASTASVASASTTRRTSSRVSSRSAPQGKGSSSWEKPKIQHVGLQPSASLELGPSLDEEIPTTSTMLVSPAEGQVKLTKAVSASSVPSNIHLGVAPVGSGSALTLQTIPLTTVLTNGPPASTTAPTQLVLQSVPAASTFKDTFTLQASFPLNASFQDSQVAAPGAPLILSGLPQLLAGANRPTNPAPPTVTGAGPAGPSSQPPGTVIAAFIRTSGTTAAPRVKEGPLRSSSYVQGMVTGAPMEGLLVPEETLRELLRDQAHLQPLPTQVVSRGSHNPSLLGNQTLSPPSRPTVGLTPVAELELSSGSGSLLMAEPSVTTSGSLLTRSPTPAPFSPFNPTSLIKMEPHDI
# ETV1, sequence (P50549 whole entry): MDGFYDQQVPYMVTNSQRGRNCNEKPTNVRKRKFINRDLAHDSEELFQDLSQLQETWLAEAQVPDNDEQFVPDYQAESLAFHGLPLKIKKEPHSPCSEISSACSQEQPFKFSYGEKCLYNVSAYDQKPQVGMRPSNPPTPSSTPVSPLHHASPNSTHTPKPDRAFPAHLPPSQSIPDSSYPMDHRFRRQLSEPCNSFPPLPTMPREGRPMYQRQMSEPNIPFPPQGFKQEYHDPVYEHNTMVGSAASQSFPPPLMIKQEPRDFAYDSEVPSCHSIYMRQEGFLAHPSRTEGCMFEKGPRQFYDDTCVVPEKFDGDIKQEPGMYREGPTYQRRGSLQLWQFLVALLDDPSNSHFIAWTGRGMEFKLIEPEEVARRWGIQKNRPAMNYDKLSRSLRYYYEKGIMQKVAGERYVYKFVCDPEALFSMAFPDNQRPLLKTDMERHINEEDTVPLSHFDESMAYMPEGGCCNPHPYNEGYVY
# ETV6, sequence (P41212 whole entry): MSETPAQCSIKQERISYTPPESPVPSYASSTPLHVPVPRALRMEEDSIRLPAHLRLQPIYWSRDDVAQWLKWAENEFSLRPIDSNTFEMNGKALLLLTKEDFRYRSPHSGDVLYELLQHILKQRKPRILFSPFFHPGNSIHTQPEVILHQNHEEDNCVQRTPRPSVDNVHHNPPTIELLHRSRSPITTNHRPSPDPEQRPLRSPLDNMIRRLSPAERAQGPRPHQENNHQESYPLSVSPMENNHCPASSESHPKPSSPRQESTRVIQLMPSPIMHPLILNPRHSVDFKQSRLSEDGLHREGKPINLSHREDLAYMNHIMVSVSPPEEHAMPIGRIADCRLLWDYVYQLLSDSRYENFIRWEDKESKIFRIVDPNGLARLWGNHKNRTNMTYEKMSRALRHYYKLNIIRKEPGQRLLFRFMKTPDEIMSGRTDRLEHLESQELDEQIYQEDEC
sequence,measurement,setting,value
GACTTC,binding signal,[1],"3.36 fold enrichment (6-mer frequency, TF over GST control)"
same,binding signal,[2],"2.51 fold enrichment (6-mer frequency, TF over GST control)"
same,binding signal,[3],"1.23 fold enrichment (6-mer frequency, TF over GST control)"
same,binding signal,[4],"2.23 fold enrichment (6-mer frequency, TF over GST control)"
same,binding signal,[5],"2.28 fold enrichment (6-mer frequency, TF over GST control)"
same,binding signal,[6],"2.22 fold enrichment (6-mer frequency, TF over GST control)"
same,binding signal,[7],"2.35 fold enrichment (6-mer frequency, TF over GST control)"
same,binding signal,[8],"2.29 fold enrichment (6-mer frequency, TF over GST control)"
same,binding signal,[9],"1.12 fold enrichment (6-mer frequency, TF over GST control)"
same,binding signal,[10],"2.56 fold enrichment (6-mer frequency, TF over GST control)"
same,binding signal,[11],"2.25 fold enrichment (6-mer frequency, TF over GST control)"
same,binding signal,[12],"2.41 fold enrichment (6-mer frequency, TF over GST control)"
same,binding signal,[13],"2.58 fold enrichment (6-mer frequency, TF over GST control)"
same,binding signal,[14],"2.13 fold enrichment (6-mer frequency, TF over GST control)"
same,binding signal,[15],"2.2 fold enrichment (6-mer frequency, TF over GST control)"
same,binding signal,[16],"2.99 fold enrichment (6-mer frequency, TF over GST control)"
same,binding signal,[17],"2.6 fold enrichment (6-mer frequency, TF over GST control)"
same,binding signal,[18],"2.64 fold enrichment (6-mer frequency, TF over GST control)"
